Bioassay records (PubChem BioAssay)
LDHA inh: blocks human lactate dehydrogenase A; 480,000 tested, 0.15% active; activity change, % (values are at about 110 or 230 µM); purified LDHA, NADH/diaphorase-resazurin fluorescence; stronger effect = lower value; P00338; in the data active = activity change below about -30%;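 note: plate controls were DMSO wells for no effect and wells without enzyme for full effect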
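LDH5 2 nM; NADH 0.06 mM, pyruvate 0.2 mM; 200 mM Tris pH 7.4, EDTA, Tween-20; 5 min RT. Detection: diaphorase 0.133 mg/mL + resazurin 37 µM, fluorescence ex540/em590 at 0 and 20 min; normalized to enzyme-free and DMSO wells.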
D2 PAM-1: positive allosteric modulators of human D2 dopamine receptor; P14416; 340,000 tested, 0.34% active; potentiation, % at 10 µM; HEK293 T-REx D2, calcium flux, EC20 dopamine potentiation;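 active = potentiation over 3 SD above the plate norm, cut at about 30% in these data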; note: 0% is about no effect
Target sequence (P14416 whole entry, looked up): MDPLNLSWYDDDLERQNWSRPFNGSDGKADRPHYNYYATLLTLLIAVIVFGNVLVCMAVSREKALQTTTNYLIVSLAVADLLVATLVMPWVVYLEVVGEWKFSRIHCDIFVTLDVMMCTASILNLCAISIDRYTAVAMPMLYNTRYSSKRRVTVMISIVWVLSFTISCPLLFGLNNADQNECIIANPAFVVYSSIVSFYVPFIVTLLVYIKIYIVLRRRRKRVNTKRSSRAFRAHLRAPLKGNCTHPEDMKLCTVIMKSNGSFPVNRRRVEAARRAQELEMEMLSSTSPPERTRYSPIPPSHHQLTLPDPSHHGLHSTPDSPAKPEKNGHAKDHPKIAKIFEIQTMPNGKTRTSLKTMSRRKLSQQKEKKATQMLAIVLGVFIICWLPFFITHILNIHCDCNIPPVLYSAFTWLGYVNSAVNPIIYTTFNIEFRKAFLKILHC
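Primary screen. Calcium kinetics in induced HEK293 T-REx D2 cells: compound pre-addition 180 s, EC20 dopamine, 180 s more.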
D2 ag-1: activates the human D2 dopamine receptor; 340,000 tested, 0.53% active; HEK293 T-REx D2 cells, calcium flux agonist mode; activation, % at 2 µM; P14416;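 active = activation over 3 SD above normal in the single-dose calcium agonist read, cut at about 30% in these data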; note: 0% is about no effect
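In this primary screen, compounds producing a positive calcium signal within 180 s of addition to tetracycline-induced, force-coupled HEK293 Trex D2 cells are flagged; cells are dye-loaded with a no-wash calcium kit beforehand.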
D2 antagonist: antagonizes the human D2 dopamine receptor. AID 485344. 340,000 tested, 2% active. HEK293 TREx D2 cells, calcium flux, dopamine EC80. inhibition, % at 10 µM. P14416; in the data active = inhibition above about 30%; inactive = below that, where a call was filed; note: 0% is about no effect
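Tetracycline-induced HEK293 TREx cells expressing D2 receptor forced-coupled to calcium signalling, loaded with no-wash calcium dye. Compounds added and calcium flux read 180 s, then dopamine added at EC80 and read a further 180 s.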
D2 PAM-2: human D2 receptor positive allosteric modulation; DiscoveRx D2 beta-arrestin cells, luminescence, 90 min; 100% = 57 uM dopamine signal; P14416; 360,000 tested, 0.23% active; AID 624464; potentiation, % (test concentration not listed); in the data active = potentiation above about 50%
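PathHunter D2 cells, attached overnight at 37 deg C, received compound in DMSO plus dopamine at EC20 (50 nM final) for 90 min at 37 deg C. Beta-arrestin recruitment was read as luminescence after 1 h with detection reagent at ambient temperature.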
D2 ag-2: human D2 receptor agonism in beta-arrestin assay; activation, % (test concentration not listed); DiscoveRx PathHunter D2 beta-arrestin, luminescence, 90 min; 100% = 57 uM dopamine signal; 360,000 tested, 0.084% active; AID 624465; in the data active = activation above about 40%
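DiscoveRx PathHunter D2 beta-arrestin cells (2,100/well) attached overnight, then compound-stimulated 90 min at 37 C in HBSS/10 mM HEPES/0.1% Tween-20 buffer; beta-galactosidase complementation read by luminescence after 1 h at ambient temperature. Dopamine 57 uM final (EC100) as control.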
An asterisk follows results filed as active; ? = inconclusive; . = no result shown; ! = a repeat was not active. Only some compounds are listed: those with a hit (about 2.1% of all), similar ones and a draw of the others.

SMILES	LDHA inh	D2 PAM-1	D2 ag-1	D2 antagonist	D2 PAM-2	D2 ag-2
COc1ccc(C2CNC(=O)C2)cc1OC1CCCC1 (stereo not given)	-5	-4	70*!	71*!	-2	-4
O=C(CSc1nc2c(sc3ccccc32)c(=O)n1CCCN1CCCC1)NCC1CCCO1 (stereo not given)	0	41*	1	12	-36	0
COc1cc(/C=C2\SC(=S)N(NC(=O)c3ccc(O)cc3)C2=O)ccc1O	2	5	36*	-6	-11	-1
COc1ccc(N(Cc2cc3cc(OC)ccc3[nH]c2=O)S(=O)(=O)c2ccc(NC(C)=O)cc2)cc1	0	-20	0	-7	50*	2
CCOc1cccc2cc(C(=O)N3CCCCCC3)c(=O)oc12	8	.	.	.	.	.
O=C(COC(=O)CCSc1ccccc1Cl)Nc1ncc(Cl)cc1Cl	-17	.	.	.	.	.
COc1ccc(C(=O)Nc2ccc(NC(=O)c3ccccc3)cc2)cc1S(=O)(=O)N1CCOCC1	-2	-18	0	16	-10	3
CCCNc1nc(-c2ccc(S(=O)(=O)N3CCOCC3)cc2)cs1	-5	.	.	.	.	.
Cc1cccc(NC(=O)c2ccc(F)c(S(=O)(=O)NCc3ccco3)c2)c1	0	1	-2	33*	-6	-1
COc1ccc(OCc2nnc(SCC(=O)Nc3cccc(Cl)c3)o2)cc1	-10	-3	0	43*	-1	-4
CN1/C(=C/C(=O)COC(=O)c2cc3c(s2)CCC3)C(C)(C)c2ccccc21	-7	.	.	.	.	.
O=C(Cc1cccc2ccccc12)Nc1cccc2ncccc12	-9	.	.	.	.	.
Cc1ccc(-c2nn(CCC#N)c(=O)c3ccccc23)cc1	-4	.	.	.	.	.
CC(=O)Nc1cccc(CNC(=O)/C=C/c2sccc2C)c1	12	.	.	.	.	.
O=C(O)CSCc1ccncc1	-2	.	.	.	.	.
Cc1ccccc1NS(=O)(=O)c1cc(S(C)(=O)=O)ccc1C	-6	-1	0	-25	-5	-3
CCN(CC)S(=O)(=O)c1ccc(C(=O)OCn2c(SC)nnc(C)c2=O)cc1	1	-5	0	35*	7	7
CCC(CO)NC(=O)Nc1sc(C)c(C)c1C#N (stereo not given)	2	.	.	.	.	.
Cn1c(N)c(C(=O)NCc2ccccc2Cl)sc1=S	-8	-6	-1	53*	-9	0
N#CCOc1nc(N2CCOCC2)nc(N2CCOCC2)n1	-31*!	5	0	-4	4	-3
Cc1c(Br)c([N+](=O)[O-])nn1CC(=O)Nc1nccs1	-11	52*	0	-2	-3	-2
CCC(C)c1ccccc1OCCCN(C)Cc1ccccc1 (stereo not given)	-9	-24	1	35*	-22	-3
O=C(Nc1ccc(N2CCOCC2)cc1)c1ccc(Br)o1	0	5	0	71*	-2	1
Cc1nnc(Sc2nc3ccccc3o2)c2ccccc12	-3	32*	0	-10	-19	-3
C/C(=N/NC(=S)NC(C)C)c1ccc(Cl)cc1Cl	6	.	.	.	.	.
SMILES	LDHA inh	D2 PAM-1	D2 ag-1	D2 antagonist	D2 PAM-2	D2 ag-2
CCOC(=O)c1c(C)n(CC)c2ccc(OC(=O)c3ccccc3C)cc12	5	.	.	.	.	.
COC(=O)CN1C(=O)C(C)(C)Oc2ccc(C(=O)NC3CCCC3)cc21	-4	-1	-1	-7	-2	8
CSc1cccc(NC(=O)COc2coc(CN3CCSCC3)cc2=O)c1	-38*	.	.	.	.	.
CN(C)C1(CNC(=O)c2cccc(S(=O)(=O)NCc3ccccc3)c2)CCCCC1	-9	3	0	45*	-6	-6
CN(C1CCCCC1)S(=O)(=O)c1cccc2nsnc12	-5	-6	-1	32*	-4	-4
CC1=C/C(=N\OS(=O)(=O)c2ccccc2)C(C)=CC1=O	27	5	1	-6	79*	?
